# High-throughput results: PubChem BioAssay, National Center for Advancing Translational Sciences (NCATS)
# G9a block = blocks human histone lysine methyltransferase G9a. Q96KQ7. 350,000 compounds, 8.8% hits. G9a H3K9 monomethylation, AlphaScreen, 2 h. Potency, µM (highest dose often 102 µM), usual class: inhibitors; note: nearly all actives have a fitted effect of over 75% in size
#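 Signal arises when biotinylated H3K9 peptide, once monomethylated, bridges streptavidin donor and antibody-captured acceptor beads. Enzyme at 20 nM was preincubated 15 min with test compounds; peptide 500 nM and SAM 20 uM then reacted for 2 h.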
# HP1b binding inh = blocks HP1-beta chromodomain binding to methylated histone tails. AlphaScreen HP1-beta / biotin-H3K9me3 peptide binding. Potency, µM (top dose mostly 114 µM), actives largely listed as inhibitors. 390,000 compounds, 0.56% hits. AID 540317; note: nearly all actives have a fitted effect of over 70% in size
#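 AlphaScreen: HP1-beta (50 nM) preformed 30 min with biotin-H3(1-18)K9me3 peptide (50 nM) in PBS pH 7.4, 0.01% Tween-20. Compound added for 30 min at RT, then streptavidin donor/nickel chelate acceptor beads (10 ug/mL) for 30 min.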
# Sfp inh = blocks B. subtilis Sfp PPTase activity. Biochemical Sfp PPTase activity, qHTS. Potency, µM, actives largely listed as inhibitors. 310,000 compounds, 3.5% hits. AID 1490;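 note: the enzyme is Sfp with the accession as filed and its product quenches rhodamine fluorescence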
#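 Fluorescence-quenching assay with 15 nM Sfp, 5 uM rhodamine-CoA and 12.5 uM BHQ-2-labelled ybbR peptide in pH 7.6 Hepes/MgCl2 buffer. Enzyme was pre-incubated with compound for 15 min at room temperature. Rate was taken from the 30-min fluorescence change (525/598 nm).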
# BAZ2B inh = blocks human BAZ2B. 360,000 compounds, 4.4% hits. AID 504333. AlphaScreen BAZ2B-H3K14Ac peptide displacement. Potency, µM (titrated, usually from 114 µM), actives largely listed as inhibitors. Q9UIF8; note: nearly all actives have a fitted effect of over 60% in size
#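 In this displacement format the biotinylated H3(5-23) peptide acetylated at Lys14 serves as ligand at 50 nM, with BAZ2B at 50 nM in PBS pH 7.4 containing 0.01% Tween-20. Donor and acceptor beads are 10 ug/mL final.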
# L3MBTL1 inh = L3MBTL1 (human) inhibition; AlphaScreen L3MBTL1–H3K9me1 peptide binding; AID 485360; Potency, µM (doses to about 57.1 µM), actives largely listed as inhibitors; 230,000 compounds, 0.66% hits; Q9Y468; note: nearly all actives have a fitted effect of over 60% in size
#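 Read-out is AlphaScreen signal from streptavidin donor and nickel chelate acceptor beads (10 ug/mL final each) bridging L3MBTL1 (50 nM) and biotinylated K9-monomethylated H3(1-15) peptide (75 nM), after 30 min compound exposure at room temperature.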
# JMJD2A Tudor = inhibitors of human JMJD2A Tudor domain; AlphaScreen JMJD2A-Tudor / H3K4me3 peptide binding; Potency, µM (series often up to 114 µM), usual class: inhibitors; 390,000 compounds, 4.4% hits; AID 504339; note: nearly all actives have a fitted effect of over 50% in size
# Hits are given with their value; . = inactive; ? = inconclusive; / = not tested or not shown; [ ] = remark or other dose. Rows were chosen to be rich in hits. Some 12% of all compounds tested hit in one or more screens of this group. Calls come from the whole dose curve; as a rule, active = well fitted curve in the direction sought with a large enough effect; inconclusive = small, poorly fitted or top-dose-only effect, or another doubt; inactive = no such curve, though single readings can be large; an effect the other way counts as inactive or inconclusive.
SMILES,G9a block,HP1b binding inh,Sfp inh,BAZ2B inh,L3MBTL1 inh,JMJD2A Tudor
CN(C)c1ccc(NC(=O)N2CCOCC2)cc1,4µM,.,40µM,?,.,?
Cc1cc(SCC(=O)N(CC(C)C)c2c(N)n(CC(C)C)c(=O)[nH]c2=O)nc2ccccc12,6.3µM,.,/,.,.,.
COc1ccc(CC(=O)Nc2ccc(S(=O)(=O)Nc3nccs3)cc2)cc1,.,.,.,.,/,?
O=C(O)c1ccc(NCCc2ccc(Cl)cc2)c([N+](=O)[O-])c1,79.4µM,.,.,?,/,.
COCC(C)n1c(C)cc(C(=O)COC(=O)c2nc3nc(C)cc(C)n3n2)c1C (centres undefined),56µM,.,.,.,.,.
COc1ccc(-c2nc(-c3ccccc3)c(Nc3ccc4ccccc4c3)o2)cc1,/,/,.,/,/,/
O=C(N/C(=C/c1ccco1)C(=O)N1CCCCCC1)c1ccccc1,45µM,.,.,.,/,.
Cc1ccc(C2C=C(c3ccccc3)Nc3nc(N4C(=O)CCC4=O)nn32)cc1 (centres undefined),?,.,.,50µM,.[11.4 µM],79µM
O=C(N/N=C/c1ccc(O)c2ncccc12)c1cccc(Br)c1,.,.,.,8.91µM,7.94µM,22.4µM
CCc1nc2ccc(C(=O)NCc3ccc(C)o3)cc2nc1CC,.,.,.,.,/,.
CCCc1[nH]n(-c2ccc([N+](=O)[O-])cc2)c(=O)c1C(C)=NCc1ccncc1,35.5µM,.,.,.,/,?
N#Cc1ccccc1-c1ccc2ncnc(NC3CC3)c2c1,.[0.501 µM],/,.,/,/,/
CC(=O)Nc1ccc(C(=O)CSc2nnc(-c3ccccc3F)n2CCc2ccccc2)cc1,/,.,/,/,/,.
Cc1ccc(N2C(=O)[C@@H]3[C@H](C2=O)[C@H]2C=C(C(=O)c4ccccc4)C=CN2[C@@H]3C(=O)c2ccc(Cl)cc2)cc1,2.2µM,.,.,.,.,.
COc1cccc(C2c3c(oc4ccccc4c3=O)C(=O)N2CCCN2CCOCC2)c1 (centres undefined),50.1µM,.,.,.,.,.
CC(=O)c1ccc(NC(=O)CC(c2cccs2)N2Cc3ccccc3C2=O)cc1 (centres undefined),.,.,/,.,/,.
COc1ccccc1C1(CC(=O)N2CCOCC2)CCOC(C(C)C)C1 (centres undefined),50µM,.,.,?,/,.[11.4 µM]
COc1cc(C(C[N+](=O)[O-])c2c(C)cc3ccccn23)ccc1O (centres undefined),31.6µM,?,?,28.2µM,/,?
COc1ccc(OCC(=O)NNC(=S)NC(=O)C2CCCCC2)cc1,13µM,/,.,.,/,/
COC(=O)[C@H](Cc1ccccc1)NC(=O)O[C@@H]1C(=O)c2ccc(OC)cc2O[C@H]1c1ccc2c(c1)OCO2,/,/,.,/,/,/
O=c1cc(-c2cccc(O)c2O)oc2ccccc12,/,/,79µM,/,/,/
Cc1cc(C)c2c(C)c(C(=O)N3CCC(c4nc5ccccc5s4)CC3)oc2c1,.,.,/,.,/,.
COc1ccc(C)cc1S(=O)(=O)N1CC(C)OC(C)C1 (centres undefined),/,.,.,.,.,.
COc1ccc(C2CC(c3ccccc3)=NN2S(=O)(=O)c2ccccc2)cc1 (centres undefined),/,.,.,.,.,.
CN1CCN(c2nc(-c3cccs3)cs2)CC1,35.5µM,.,56.2µM,?,/,?
